Measured values: PubChem BioAssay
Where “and” joins values, the source holds several entries; their conditions need not be identical. Equal entries are not always repeated. Peptide text beside a SMILES is read from it. * marks the point of attachment. CH2Cl = ClC*

Assay: sensitizers of A549 cells to miR-34 induction, primary screen, imaging, A549 dox-inducible miR-34, nuclei and caspase counts (AID 1347080); note: test concentration not given here
Conditions: A549 miR-34 inducible, Hoechst nuclei count, 48 h; measured here: relative caspase fold change +Dox/-Dox
With `CCCCC/C=C\C/C=C\C/C=C\C/C=C\CCCC(=O)Nc1ccc2c(C)cc(=O)oc2c1` the fold change was 0.94. `CC(C)[C@]1(O)[C@@H](OC(=O)c2ccc[nH]2)[C@@]2(O)[C@@]3(C)C[C@]4(O)O[C@@]5([C@H](O)[C@@H](C)CC[C@]35O)[C@@]2(O)C41C` showed a fold change of 1.12. In the case of `C=C1[C@@H](C)[C@H]2[C@H](Cc3ccccc3)NC(=O)[C@]23OC(=O)/C=C/[C@H](O)CCC[C@@H](C)C/C=C/[C@H]3[C@@H]1O`, the fold change is reported as 1.09. In the case of `COc1cc(/C=C\c2ccc(OC)c(O)c2)cc(OC)c1`, the fold change is reported as 0.882. `C[C@H](N)C(=O)N[C@@H](C)C(=O)N[C@@H](Cc1ccccc1)C(=O)CCl` (H-Ala-Ala-Phe-CH2Cl) gave a fold change of 1.41.

Same assay, conditions: A549 miR-34 inducible, Hoechst nuclei count, 48 h; measured here: total cells with miR-34 induction; stronger effect = lower value
`C=C(C)[C@H]1O[C@H]2CC[C@@]3(C)[C@@](O)(CC[C@H]4[C@@H]5OC(C)(C)[C@H]6C[C@@H]7C(=C)Cc8c(Cl)cc9[nH]c(c5c9c8[C@@]76O)[C@@]43C)[C@]23O[C@@H]3[C@H]1O` showed a cell count of 1060. Work on `CCCCC/C=C\C/C=C\C/C=C\C/C=C\CCCC(=O)NC[C@H](C)O` yielded a cell count of 6010. For `C=C(C)[C@@H]1CCC(C)=C[C@H]1c1c(O)cc(O)cc1CCCCC`, the cell count was 5030. In the case of `N[C@H]1C[C@@H]1c1ccccc1`, the cell count is reported as 9050. Molecule `C[C@]12CCC3c4ccc(OC(=O)N(CCCl)CCCl)cc4CCC3C1CC[C@@H]2O` (stereo not given in full) has a cell count of 2030. `CCOC(=O)CN1C(=O)CC(C[C@@H](O)C2C[C@@H](C)C[C@H](C)C2=O)CC1=O` (stereo not given in full) showed a cell count of 4960. With `c1cc2ccsc2c(N2CCNCC2)n1` the cell count was 5170. `CCCCC/C=C\C/C=C\C/C=C\C/C=C\CCCC(=O)NC1CC1` showed a cell count of 5860. For `C=C(C)[C@@H]1CCC(C)=C[C@H]1c1c(OC)cc(CCCCC)cc1OC`, the cell count was 5760. Work on `C[C@@]1(CO)[C@H](O)CC[C@@]2(C)[C@H]1CC[C@H]1C[C@@H]3C[C@@]12CC[C@]3(O)CO` yielded a cell count of 2420. `COc1cc(CNC(=O)CCCCCCC(C)C)c(I)cc1O` gave a cell count of 5730. With `CCCCCCCC/C=C\CCCCCCCC(=O)N[C@H](C)CO` the cell count was 5120. With `CN=C(NS(=O)(=O)c1ccc(Cl)cc1)N1C[C@@H](c2ccccc2)C(c2ccc(Cl)cc2)=N1` the cell count was 3940. `C=C(C)[C@@H]1CCC(C)=C[C@H]1C1=C(O)C(=O)C(CCCCC)=CC1=O` gave a cell count of 5410. For `CCCCC/C=C\C/C=C\C/C=C\C/C=C\CCCC(=O)NCCCC(=O)O`, the cell count was 5500. In the case of `CCCCC/C=C\C/C=C\C/C=C\C/C=C\CCCC(=O)Nc1cccc([N+](=O)[O-])c1`, the cell count is reported as 5310. In the case of `CCCN(CCCN)N(O)N=O`, the cell count is reported as 5850. Molecule `O[C@H]1[C@H]2[C@H](O)CCCN2C[C@H]1O` has a cell count of 5340. For `CCCCCCC(=O)O[C@H]1CC[C@H]2[C@@H]3C[C@@H](O)C4=CC(=O)CC[C@]4(C)[C@H]3CC[C@]12C`, the cell count was 5500. `CO[C@@H]1C[C@@H](C[C@H]2CC[C@H](C)[C@H]([C@@H](C)C(=O)O)O2)O[C@]2(O[C@](C)([C@H]3CC[C@@](C)([C@@H]4O[C@@H]([C@H]5O[C@@](O)(CO)[C@H](C)C[C@@H]5C)C[C@@H]4C)O3)C[C@H]2C)[C@@H]1C` gave a cell count of 1790. With `CCCCC/C=C\C/C=C\C/C=C\C/C=C\CCCC(=O)NCC(O)CC(=O)O` (stereo not given) the cell count was 5440. In the case of `CC(C)(O)[C@H]1O[C@H]2CC[C@@]3(C)[C@@](O)(CC[C@H]4Cc5c([nH]c6ccccc56)[C@@]43C)C2=CC1=O`, the cell count is reported as 3780. Work on `CCN1C[C@@]2(COC)C3[C@@H](OC)[C@H]4[C@H]1C3([C@@H]1C[C@@]3(O)[C@H](OC(=O)c5ccccc5)[C@@H]1[C@]4(OC(C)=O)[C@@H](O)[C@@H]3OC)[C@H](OC)C[C@H]2O` yielded a cell count of 5730. In the case of `CC1(O)C[C@@]23C[C@@H](O)[C@@]4(O)[C@@H](C[C@H](O)C4(C)C)[C@](C)(O)[C@@H]2CCC1[C@H]3O` (stereo not given in full), the cell count is reported as 6010. `CCCCCCC(C)(C)c1cc(OC)c2c(c1)OC(C)(C)[C@@H]1CC=C(C)C[C@@H]21` showed a cell count of 6970. For `COC(C/C=C/C=C/CC/C=C\CC(C)/C=C\C(=C/C(=O)O)CC(=O)O)/C(C)=C\C=C(/C)C(=O)O` (stereo not given), the cell count was 5720. In the case of `CCCCC/C=C\C/C=C\C/C=C\C/C=C\CCCC(=O)N[C@@H](C)CO`, the cell count is reported as 6190. Molecule `Clc1ccc(C2CC3CCC2N3)cn1` (stereo not given) has a cell count of 6010. In the case of `CCCC[C@H]1C(=O)O[C@H](C)[C@H](NC(=O)c2cccc(NC=O)c2OC)C(=O)O[C@@H](C)[C@@H]1OC(=O)CC(C)C`, the cell count is reported as 869. In the case of `CCCCC/C=C\C/C=C\C/C=C\C/C=C\CCCC(=O)NCc1ccc(O)c(OC)c1`, the cell count is reported as 2750 and 5480. With `CCCCCCCCCC(=O)OC[C@H](COP(=O)([O-])OCC[N+](C)(C)C)OC(=O)CCCCCCCCC` the cell count was 5320. In the case of `CCCCC/C=C\C/C=C\C/C=C\C/C=C\CCCC(=O)Nc1cccc(O)c1`, the cell count is reported as 5390. Molecule `O=C(NCCN1CCC2(CC1)C(=O)NCN2c1ccccc1)c1ccc2ccccc2c1` has a cell count of 5740. `COC[C@H]([C@@H](O)[C@@H](O)C(=O)NCC[C@@H](C)c1nc(/C=C/C[C@H]2OC3(C[C@H](O)[C@H]2C)OC([C@@H](C[C@@H](O)[C@@H](C)[C@@H](O)[C@@H](C)/C=C(C)/C(C)=C/C=C/C(C)=C\C#N)OC)[C@@H](OP(=O)(O)O)C3(C)C)co1)N(C)C` (stereo not given in full) gave a cell count of 250. For `O=C(CCC/C=C\C[C@@H]1[C@@H](/C=C/[C@@H](O)COc2cccc(C(F)(F)F)c2)[C@H](O)C[C@@H]1O)NC(CO)CO`, the cell count was 5260. For `CCCCC/C=C\C/C=C\C/C=C\C/C=C\CCCC(=O)Nc1ccc2c(C)cc(=O)oc2c1`, the cell count was 5170. Work on `CC(C)[C@]1(O)[C@@H](OC(=O)c2ccc[nH]2)[C@@]2(O)[C@@]3(C)C[C@]4(O)O[C@@]5([C@H](O)[C@@H](C)CC[C@]35O)[C@@]2(O)C41C` yielded a cell count of 5510. Molecule `C=C1[C@@H](C)[C@H]2[C@H](Cc3ccccc3)NC(=O)[C@]23OC(=O)/C=C/[C@H](O)CCC[C@@H](C)C/C=C/[C@H]3[C@@H]1O` has a cell count of 1220. In the case of `COc1cc(/C=C\c2ccc(OC)c(O)c2)cc(OC)c1`, the cell count is reported as 1120. Work on `C[C@H](N)C(=O)N[C@@H](C)C(=O)N[C@@H](Cc1ccccc1)C(=O)CCl` (H-Ala-Ala-Phe-CH2Cl) yielded a cell count of 2970.
